Bioassay records from PubChem.
Measles CPE: protection of cells from measles virus. Measles virus-infected cells, CPE protection, absorbance. protection (pct of control), % at 4 µM. hit rate 1.5% among 140,000; in the data active means protection mostly above about 24%, no sharp cut-off; inactive means mostly below about 26%
cytoskel mod: alters cytoskeleton assembly in HUVEC cells; HUVEC TNFa F-actin phalloidin imaging, high content; inhibition, % at 2 µM; hit rate 0.18% among 91,000; AID 836;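 active means inhibition above the batch mean plus 3 SD and confirmed as a hit by visual image inspection, cut at about 30% in these data, passing the limit was not always enough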
A number is an active result; – = inactive; · = not tested or not shown. A selection: hits, their analogues and other compounds. The true share with any hit is near 1.5%.

SMILES	Measles CPE	cytoskel mod
CN1CCN(C(=O)C2(NC(=O)Nc3ccccc3Cl)CCCCC2)CC1	–	–
Cc1cccc(-n2c(SCc3ccc(C#N)cc3)nnc2-c2c[nH]c3ccccc23)c1	–	·
Cc1c(/C=N\NC(=O)c2ccc(F)cc2)cnn1C	–	·
O=C(Nc1cccc2ccccc12)N1CCOCC1	–	–
CC1(C)C=C(c2ccc(C=O)s2)CC(C)(C)N1C=O	–	·
CCNS(=O)(=O)c1ccc(NC(=O)c2cccnc2)cc1	–	·
COC(=O)Cn1cc(C(=O)OC)c2ccccc21	–	–
Cc1ccc(NC(=S)NCCN2CCOCC2)cc1C	–	–
COc1nccnc1NS(=O)(=O)c1ccc(NC(=S)NC(=O)c2ccc(F)cc2)cc1	34.2	·
Cc1ccc(CC2SC(=O)NC2=O)cc1Cl (stereo unspecified)	–	·
O=C(NC1CCCC1)C(c1ccccn1)N(C(=O)c1csnn1)C1CCCCC1 (stereo unspecified)	–	–
CC(C)(C)C(=O)NCCCc1nc2ccccc2n1CCCOc1ccc(Cl)cc1	–	–
Cc1ccccc1NC(=O)CSc1nc2n(n1)CCCCC2	–	·
O=C(NCc1ccccc1F)c1ccc(S(=O)(=O)Nc2cccc(C(F)(F)F)c2)cc1	31	·
O=C1CN(C(=O)COC(=O)CCSc2ccccc2Cl)c2ccccc2N1	27	–
O=C1NCCN1Cc1ccccc1	–	–
Cc1cc(C=C(C#N)C#N)c(C)n1-c1ccccc1	51	–
O=C(Nc1cccc2ccccc12)c1ccc(OC(=S)N2CCOCC2)cc1	109	–
O=C(CSc1nnc(-c2ccncc2)n1-c1ccc(F)cc1)NNC(=O)c1cccc(O)c1	–	·
O=C(/C=C/c1ccccc1)NC(NC(=S)Nc1ccc(C(=O)O)cc1)C(Cl)(Cl)Cl (stereo unspecified)	45	·
CCOc1ccc(S(=O)(=O)Nc2cccc(C(=O)N3CCN(c4ccc(OC)cc4)CC3)c2)cc1	84	–
CCN(CC(=O)N1CCN(c2ccccc2)CC1)S(=O)(=O)c1ccc(C)cc1	63	·
CS(=O)(=O)N1CCN(C(=O)C2c3ccccc3Oc3ccccc32)CC1	67	–
Cc1ccc(S(=O)(=O)CCC(=O)OCC(=O)c2ccc(C)c(C)c2)cc1	30	·
O=C1NCCN1Cc1ccccc1F	40	·
SMILES	Measles CPE	cytoskel mod
COc1ccc(COCC(O)CN2CCOCC2)cc1OC (stereo unspecified)	–	–
CC(=O)OCCn1c(Br)nc2c1c(=O)[nH]c(=O)n2C	–	–
CCC(CC)C(=O)Nc1c(C)n(C)n(-c2ccccc2)c1=O	48	–
CCCCCNCc1cccc(Br)c1	–	–
CC(=O)Nc1ccc(NC(=O)C2CCCN(c3ncccn3)C2)cc1 (stereo unspecified)	–	–
CCOc1ccc(NC(=O)C(Cc2ccccc2)NC(=O)C2CCCCC2)cc1 (stereo unspecified)	–	·
CC(NC(=O)c1ccccc1NS(C)(=O)=O)c1ccccc1 (stereo unspecified)	–	–
COc1ccc([N+](=O)[O-])cc1NC(=O)c1ccc(C)o1	–	·
O=C(CN1C(=O)c2ccccc2C1=O)Nc1cccc([N+](=O)[O-])c1	–	·
O=C(COC(=O)c1ccccc1)NCc1ccco1	26	–
COC(=O)N/N=C/c1ccc(-c2cc(Cl)ccc2Cl)o1	–	·
Cc1ccc(CN2CCNC2=O)cc1	–	–
O=CN1CCN(C(=O)c2ccc([N+](=O)[O-])cc2)CC1	–	·
COc1ccc(-c2cc(C(=O)OC(C)C(=O)Nc3c(C)n(C)n(-c4ccccc4)c3=O)c3ccccc3n2)cc1 (stereo unspecified)	–	·
Oc1ccc(C=Nc2ccc3ncccc3c2)c(O)c1	–	–
CCCN1C2=NCCN2c2ccccc21	45	–
Cn1c(Cc2cccc3ccccc23)nnc1SCc1ccc([N+](=O)[O-])cc1	–	·
CCc1cc(=O)oc2c(C)c(OCC(=O)N3CCCc4ccccc43)ccc12	–	–
Cc1ccc(/C=N/n2c(-c3ccncc3)n[nH]c2=S)cc1	–	·
COC(=O)[C@@H](N)CS	–	·
Cc1c(NS(C)(=O)=O)c(=O)n(-c2ccccc2)n1C	55	·
COc1cc(NC(=O)Cc2cccs2)cc(OC)c1	33.9	·
COc1cc([N+](=O)[O-])c2ncsc2c1	16.9	·
C=CCN1C(c2ccccc2)=CS/C1=C(/C#N)c1nnc(N2CCOCC2)n1-c1ccccc1	52	·
Cc1ccc(-n2c(C)cc(C=C(C#N)C#N)c2C)cc1	·	–
SMILES	Measles CPE	cytoskel mod
CCOC(=O)c1nn(-c2ccc(F)cc2)c(C)c1C(C)=O	46	–
NC(=O)c1ccsc1NC(=O)CSc1ccccc1F	–	–
COc1ccc(N(CC(=O)NN=C2CCCC2)S(=O)(=O)c2ccccc2)cc1	44	–
Cc1ccc(C23CC4CC(CC(CC(=O)N5CCOCC5)(C4)C2)C3)cc1	–	–
O=C(Cc1cccc(C(F)(F)F)c1)NCc1ccc(Cl)cc1Cl	–	·
CC(SCC(=O)NC12CC3CC(CC(C3)C1)C2)C(=O)O (stereo unspecified)	–	·
S=c1[nH]nc(-c2ccncc2)n1/N=C/c1cccc2ccccc12	29	·
COc1ccc(Cl)cc1NC(=O)Cc1c(F)cccc1Cl	–	·
Cc1c(/C=C/C(=O)c2ccc(O)cc2)cnn1C	42	·
CC(C)CNC(=O)c1ccccc1NC(=O)c1ccccc1N(C)S(=O)(=O)c1ccccc1	–	·
COc1ccc2cc(Br)ccc2c1CC(=O)NC1CC(C)(C)NC(C)(C)C1	–	–
O=S(=O)(Cc1ccccc1Cl)N1CCN(Cc2ccc3c(c2)OCO3)CC1	–	47
CCN1CCN(CCNC(=O)c2cn(C(C)c3ccccc3F)nn2)CC1 (stereo unspecified)	–	–
Cc1ccc(NS(=O)(=O)c2ccc3c(c2)oc(=O)n3C)cc1F	45	–
CCn1c(=O)c2c(n3cnnc13)-c1ccccc1CC21CCCCC1	–	41
CCCn1c2ccccc2c2nc3ccccc3nc21	–	–
CC(=O)c1cc2c(cc1NC(=O)c1cc(C)nn1-c1ccccc1)OCO2	–	·
COC(=O)c1c(NC(=O)COC(=O)CNC(=O)C2CCCCC2)sc(C)c1C	–	·
CCOc1ccc(S(=O)(=O)Nc2cc(C)ccn2)c2ccccc12	47	–
CC(=O)Oc1c(C)cc(Cl)cc1C(=O)Nc1ccc([N+](=O)[O-])cc1Cl	–	·
Cc1cccc(OCC(=O)Nc2cccc(C(=O)Nc3ccccc3C(=O)O)c2)c1	–	·
CC1=CCC2C(=O)N(c3ccccc3OC(=O)c3ccccc3F)C(=O)C2C1 (stereo unspecified)	–	·
CC(=O)Nc1sc(C)c(C)c1C(=O)OC1CCOC1=O (stereo unspecified)	37	–
COC(=O)c1ccc(CSc2nnc(-c3c[nH]c4ccccc34)n2C)o1	–	·
CCN(CC)c1ccc(C(=O)OCC(=O)Nc2sccc2C#N)cc1	–	·
Cc1ccc(N2C(=O)Nc3ccc(Br)cc3C2(O)C(=O)NCCCN(C)C)cc1C (stereo unspecified)	50.0	·
O=C(Nc1ccc(Cl)cc1)ON=C1CCCC1	–	·
CCOc1ccc(/C(O)=C/C(=O)C(=O)Nc2ccc(S(=O)(=O)NC(C)=O)cc2)cc1	–	·
